Measurements as given in ChEMBL document CHEMBL3433997, “St. Jude Leishmania screening dataset” (2016).

Assays:
Format in all cases: functional
[1] = target: Solute carrier family 2, facilitated glucose transporter member 1 (Homo sapiens) (UniProt P11166); test: ST_JUDE_LEISH: Cytotoxicity at 2uM final concentration against transgenic Leishmania Mexicana promastigotes LmGLUT1 that are glucose transport deficient and complemented with the human glucose transporter GLUT1. Activity is measured by DNA content using SYBR green in vitro
Sequence of Solute carrier family 2, facilitated glucose transporter member 1 (Homo sapiens) (P11166 whole entry): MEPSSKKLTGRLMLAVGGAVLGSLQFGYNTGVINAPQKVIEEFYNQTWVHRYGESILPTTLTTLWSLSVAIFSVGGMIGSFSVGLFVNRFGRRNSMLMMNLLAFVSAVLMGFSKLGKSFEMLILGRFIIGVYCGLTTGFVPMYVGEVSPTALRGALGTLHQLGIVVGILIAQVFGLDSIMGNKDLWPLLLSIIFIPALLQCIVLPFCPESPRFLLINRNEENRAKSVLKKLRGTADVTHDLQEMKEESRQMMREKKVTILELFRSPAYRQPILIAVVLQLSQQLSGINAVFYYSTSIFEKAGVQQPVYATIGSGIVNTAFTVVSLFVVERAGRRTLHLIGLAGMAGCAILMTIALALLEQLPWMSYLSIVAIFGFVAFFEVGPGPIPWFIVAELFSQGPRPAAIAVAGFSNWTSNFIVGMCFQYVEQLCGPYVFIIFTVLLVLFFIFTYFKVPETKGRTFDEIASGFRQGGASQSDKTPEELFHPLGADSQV

[2] = target: Hexose transporter 1 (Plasmodium falciparum) (UniProt O97467); test: ST_JUDE_LEISH: Cytotoxicity at 2uM final concentration against transgenic Leishmania Mexicana promastigotes LmPfHT that are glucose transport deficient and complemented with the Plasmodium falciparum hexose transporter. Activity is measured by DNA content using SYBR green in vitro
[3] = target: Glucose transporter (Leishmania mexicana) (UniProt O61059); test: ST_JUDE_LEISH: Cytotoxicity at 2uM final concentration against transgenic Leishmania Mexicana promastigotes LmGT2 that are glucose transport deficient and complemented with the L. Mexicana glucose transporter 2. Activity is measured by DNA content using SYBR green in vitro

`CCc1c(CCNCCCCCCNC(C)(C)Cc2ccc3c(c2CC)OCO3)ccc(OC)c1OC` showed an inhibition [1] of 10%, an inhibition [2] of 10.7% and an inhibition [3] of 6.49%.

`CC(=O)Nc1ncc(C(=O)Nc2cccc(-c3ccc(-c4nc5cc(F)ccc5[nH]4)cc3)c2)s1` was tested, and the inhibition [1] was 4.02%, the inhibition [2] was 1.84% and the inhibition [3] was 2.62%.

`COC(=O)CCCCOc1cc(Cc2cnc(N)nc2N)cc(OC)c1OC` was tested, and the inhibition [1] was 2.26%, the inhibition [2] was 1.3% and the inhibition [3] was 1.88%.

Work on `O=C(/C=C/c1ccc(Cl)c(Cl)c1)NCCCCCN1CC[C@H](NC(=O)c2sc3ccccc3c2Cl)C1` yielded an inhibition [1] of 5.64%, an inhibition [2] of 3.45% and an inhibition [3] of -1.69%.

With `COc1ccc2c(=O)c3ccc(OC)cc3[nH]c2c1` the inhibition [1] was 1.08%, the inhibition [2] was -2.12% and the inhibition [3] was -0.67%.

Compound `CC(=O)Nc1cc(C(=O)Nc2cccc(-c3cccc(-c4nc5cccc(C)c5[nH]4)c3)c2)ccc1C` has an inhibition [1] of 2.89%, an inhibition [2] of 2.86% and an inhibition [3] of 1.31%.

For `CCOc1ccc(S(=O)(=O)N(C)c2ccc(OCC(=O)Nc3nccs3)cc2)cc1`, the inhibition [1] was 5.83%, the inhibition [2] was 0.61% and the inhibition [3] was 1.43%.

Compound `c1cc(-c2ccc(CNCc3ccsc3)cc2)cc(-c2nc3ccccc3[nH]2)c1` has an inhibition [1] of 1.08%, an inhibition [2] of 3.56% and an inhibition [3] of -2.01%.

Compound `COc1ccc(-n2nc(C(=O)NCCC3=CCCCC3)c3ccccc3c2=O)cc1` has an inhibition [1] of 0.62%, an inhibition [2] of -0.88% and an inhibition [3] of -0.39%.

`COc1c(Br)cc(Br)cc1C(C)=O` was tested, and the inhibition [1] was 3.62%, the inhibition [2] was 3.58% and the inhibition [3] was -0.79%.

`Cc1cccc2nc(-c3ccc(-c4cccc(CN5CCC(N)C5)c4)s3)[nH]c12` (stereo not given) gave an inhibition [1] of 9.02%, an inhibition [2] of 8.9% and an inhibition [3] of 8.23%.

With `CCCS(=O)(=O)N1CCC(CO)(Cc2ccccc2C(F)(F)F)CC1` the inhibition [1] was 2.81%, the inhibition [2] was 3.09% and the inhibition [3] was 2.87%.

For `CCOc1ccccc1C1CCN(CCCCNC(=O)c2ccc(NC(=O)c3ccc(Cl)cc3)cc2)CC1`, the inhibition [1] was 10.6%, the inhibition [2] was 7.51% and the inhibition [3] was 10.8%.

`CC(=NNC(S)=NCCc1ccccn1)c1ccccn1` showed an inhibition [1] of 7.78%, an inhibition [2] of 4.39% and an inhibition [3] of 6.19%.

With `Cc1ccc(-c2nc(NC(=O)Nc3ccc(C(F)(F)F)cc3)sc2C)cc1Cl` the inhibition [1] was 5.17%, the inhibition [2] was 1.68% and the inhibition [3] was 1.54%.

`CCCOc1ccc(NC(=O)c2cccs2)cc1Cl` was tested, and the inhibition [1] was 10%, the inhibition [2] was 8.57% and the inhibition [3] was 9.7%.

In the case of `Cc1cccc2nc(-c3ccc(-c4cccc(NC(=O)COc5ccccc5C(N)=O)c4)s3)[nH]c12`, the inhibition [1] is reported as 9.69%, the inhibition [2] is reported as 9.14% and the inhibition [3] is reported as 6.9%.

Compound `Cc1cc(N[C@@H](Cc2ccccc2)C(=O)NCCc2ccccc2)nc(NCc2ccccc2C)n1` has an inhibition [1] of 2.31%, an inhibition [2] of 2.04% and an inhibition [3] of -0.14%.

Work on `CCn1c(SC)nnc1C1CCCN(CC(=O)Nc2nc3ccc(OC)cc3s2)C1` (stereo not given) yielded an inhibition [1] of 4.48%, an inhibition [2] of 3.27% and an inhibition [3] of 0.77%.

Compound `O=C(Nc1ccc(OC2CCN(Cc3ccsc3)CC2)c(Cl)c1)c1cccs1` has an inhibition [1] of 7.63%, an inhibition [2] of 2.38% and an inhibition [3] of 2.85%.

For `CC(C)(C)C1CCc2nc(N)nc(N)c2C1` (stereo not given), the inhibition [1] was 44.3%, the inhibition [2] was 55.5% and the inhibition [3] was 46.5%.

`Cc1cccc(C(=O)Nc2ccc(N3CCCN(Cc4cccc(O)c4)CC3)cc2)c1` gave an inhibition [1] of 5.01%, an inhibition [2] of 3.72% and an inhibition [3] of 2.78%.

With `CCCCCCCN(CCCCCCC)CCNc1cc(C)nc2ccccc12` the inhibition [1] was 6.37%, the inhibition [2] was 5.18% and the inhibition [3] was 4.49%.

Work on `COc1ccc(C(=O)CC(=O)c2ccc(OC)cc2OC)c(OC)c1` yielded an inhibition [1] of 6.03%, an inhibition [2] of 4.03% and an inhibition [3] of 4.43%.

With `CCOC(=O)c1cn(CC)c2cc(OCc3ccccc3)ccc2c1=O` the inhibition [1] was 0.45%, the inhibition [2] was 0.36% and the inhibition [3] was 4.59%.
